# In PubChem BioAssay (NCATS):
# Records with an inconclusive call do not appear. A call without a number means that no potency is given here. The source made the active and inactive calls. Unless noted, calls follow the shape of the dose curve; as a rule, active = well fitted inhibition curve with a large enough effect; inconclusive = small, poorly fitted or top-dose-only effect; inactive = flat fitted curve, though single readings scatter.
# What was measured:
# [1] = qHTS drug screen for cell cycle checkpoint inhibitors in PARPi-resistant BRCA-mutant ovarian cancer cell lines. (AID 1963452; calls by dose curve); details: PEO1/OlaR viability, CellTiter-Glo luminescence, 96 h, stronger effect = lower value
# In short: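 PEO1, PEO4 and PEO1/OlaR ovarian cancer cells, 600 per well, exposed 96 h at 37C to a dilution series. Viability read by CellTiter-Glo luminescence, normalized to DMSO and empty wells; activity summarized as Z-AUC.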
# [2] = qHTS for identification of novel therapeutic agents for treatment of microphthalmiaassociated transcription factor (MiT) renal cell carcinoma (RCC) (AID 1963991; calls by dose curve; also: potency is read from the fitted curve at half-maximal effect); details: CellTiter-Glo, 48 h; for z-score: stronger effect = lower value
# In short: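 Curves over 11 concentrations were fitted to CellTiter-Glo luminescence, scaled between empty wells (0%) and DMSO (100%) viability. Cells were UOK109, UOK124 and UOK145 TFE3-fusion RCC lines at 500/well, exposed 48 hours at 37 C.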
# [3] = qHTS profiling for inhibitors of Plasmodium falciparum proliferation (AID 504749); also: nearly all actives have a fitted effect of over 60% in size; details: P. falciparum in erythrocytes, SYBR Green DNA, 72 h
# In short: (§1)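 In a 72 h erythrocytic culture (37 C, humidified, 5% CO2) at 2.5% hematocrit and 0.3% starting parasitemia, compounds were tested; SYBR Green I in detergent lysis buffer stained parasite DNA overnight.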
# [4] = system: 3D7; test: as above; details: P. falciparum in erythrocytes, SYBR Green DNA, 72 h; series mostly up to 28.7 µM
# In short: as §1
# [5] = system: 7G8; test: as above; details: P. falciparum in erythrocytes, SYBR Green DNA, 72 h; series mostly up to 28.7 µM
# In short: as §1
# [6] = system: AA1029; test: as above; details: P. falciparum in erythrocytes, SYBR Green DNA, 72 h; series mostly up to 28.7 µM
# In short: as §1
# [7] = system: ATS189; test: as above; details: P. falciparum in erythrocytes, SYBR Green DNA, 72 h; series mostly up to 28.7 µM
# In short: as §1
# [8] = system: ATS95; test: as above; details: P. falciparum in erythrocytes, SYBR Green DNA, 72 h; series mostly up to 28.7 µM
# In short: as §1
# [9] = system: C2A; test: as above; details: P. falciparum in erythrocytes, SYBR Green DNA, 72 h; series mostly up to 28.7 µM
# In short: as §1
# [10] = system: CP185; test: as above; details: P. falciparum in erythrocytes, SYBR Green DNA, 72 h; series mostly up to 28.7 µM
# In short: as §1
# [11] = system: CP191; test: as above; details: P. falciparum in erythrocytes, SYBR Green DNA, 72 h; series mostly up to 28.7 µM
# In short: as §1
# [12] = system: CP194; test: as above; details: P. falciparum in erythrocytes, SYBR Green DNA, 72 h; series mostly up to 28.7 µM
# In short: as §1
# [13] = system: CP201; test: as above; details: P. falciparum in erythrocytes, SYBR Green DNA, 72 h; series mostly up to 28.7 µM
# In short: as §1
# [14] = system: CP211; test: as above; details: P. falciparum in erythrocytes, SYBR Green DNA, 72 h; series mostly up to 28.7 µM
# In short: as §1
# [15] = system: CP217; test: as above; details: P. falciparum in erythrocytes, SYBR Green DNA, 72 h; series mostly up to 28.7 µM
# In short: as §1
# [16] = system: CP237; test: as above; details: P. falciparum in erythrocytes, SYBR Green DNA, 72 h; series mostly up to 28.7 µM
# In short: as §1
# [17] = system: CP238; test: as above; details: P. falciparum in erythrocytes, SYBR Green DNA, 72 h; series mostly up to 28.7 µM
# In short: as §1
# [18] = system: AS120; test: as above; details: P. falciparum in erythrocytes, SYBR Green DNA, 72 h; series mostly up to 28.7 µM
# In short: as §1
# [19] = system: CP192; test: as above; details: P. falciparum in erythrocytes, SYBR Green DNA, 72 h; series mostly up to 28.7 µM
# In short: as §1
# [20] = system: CP215; test: as above; details: P. falciparum in erythrocytes, SYBR Green DNA, 72 h; series mostly up to 28.7 µM
# In short: as §1
# [21] = measured here: PEO1 parental Z-AUC
# [22] = TFE3-RCC UOK109 viability, measured here: UOK109 Z-AUC
# [23] = TFE3-RCC viability, measured here: UOK124 Z-AUC
# [24] = TFE3-RCC viability, measured here: UOK145 Z-AUC
# [25] = at 28.7 µM (top of the series), parasite line A
# [26] = at 28.7 µM (top of the series), parasite line B
# [27] = at 12.8 µM (top of the series), parasite line A
# [28] = at 12.8 µM (top of the series), parasite line B
smiles,measurement,setting,value
CCOC(=O)[C@@H](N)CCC(=O)N[C@@H](CSCc1ccccc1)C(=O)N[C@@H](C(=O)OCC)c1ccccc1,Z-AUC,[1],1.2 (inactive)
same,Z-AUC,[1]; [21],1.04
same,Z-AUC,[1]; measured here: PEO4 Z-AUC,1.07
same,z-score,[2]; [22],-0.0164
same,z-score,[2]; [23],0.492
same,z-score,[2]; [24],0.0682
CS(=O)(=O)c1ccc(C2=C(c3ccccc3)C(=O)OC2)cc1,Z-AUC,[1],0.327 (inactive)
same,Z-AUC,[1]; [21],0.543
same,Z-AUC,[1]; measured here: PEO4 Z-AUC,0.0438
same,z-score,[2]; [22],0.605
same,z-score,[2]; [23],0.766
same,z-score,[2]; [24],0.708
same,"activity, negative = inhibition",[3]; [25],0.606% (inactive)
same,"activity, negative = inhibition",[3]; [26],18.5% (inactive)
same,Potency,[4],inactive
same,Potency,[5],inactive
same,Potency,[6],inactive
same,Potency,[7],inactive
same,Potency,[8],inactive
same,Potency,[9],inactive
same,outcome,[10],inactive
same,outcome,[11],inactive
same,Potency,[12],inactive
same,Potency,[13],inactive
same,Potency,[14],inactive
same,Potency,[15],inactive
same,Potency,[16],inactive
same,Potency,[17],inactive
CCC(=O)N1CCN(c2ccc(-n3c(=O)ccc4cnc5ccc(-c6cnc7ccccc7c6)cc5c43)cc2C(F)(F)F)CC1,Z-AUC,[1],-1.59 (inactive)
same,Z-AUC,[1]; [21],-1.67
same,Z-AUC,[1]; measured here: PEO4 Z-AUC,-1.97
same,Potency,"[2]; TFE3-RCC UOK109 viability, active = Z-AUC below -0.8 in all three lines",20.9 nM (active)
same,z-score,[2]; [22],-1.38
same,z-score,[2]; [23],-1.23
same,z-score,[2]; [24],-1.82
N#CC(c1ccc(Cl)cc1)c1c(Cl)cc(-n2ncc(=O)[nH]c2=O)cc1Cl (stereo unspecified),Z-AUC,[1],-0.392 (inactive)
same,Z-AUC,[1]; [21],-1.19
same,Z-AUC,[1]; measured here: PEO4 Z-AUC,-1.22
same,"activity, negative = inhibition",[3]; [25],-9.47% (inactive)
same,"activity, negative = inhibition",[3]; [26],-1.8% (inactive)
same,Potency,[4],inactive
same,Potency,[6],inactive
same,Potency,[18],inactive
same,Potency,[7],inactive
same,Potency,[8],inactive
same,Potency,[9],inactive
same,outcome,[10],inactive
same,outcome,[11],inactive
same,Potency,[19],inactive
same,Potency,[12],inactive
same,Potency,[13],inactive
same,Potency,[14],inactive
same,Potency,[20],inactive
same,Potency,[15],inactive
same,Potency,[16],inactive
same,Potency,[17],inactive
COc1cc2c(cc1OC)[C@@H]1Cc3ccc(OC)c(OC)c3CN1CC2,z-score,[2]; [22],0.652
same,z-score,[2]; [23],0.474
same,z-score,[2]; [24],0.612
NS(=O)(=O)c1cc(Cl)c(Cl)c(S(N)(=O)=O)c1,Z-AUC,[1],0.54 (inactive)
same,Z-AUC,[1]; [21],0.261
same,Z-AUC,[1]; measured here: PEO4 Z-AUC,0.359
same,z-score,[2]; [22],0.846
same,z-score,[2]; [23],0.351
same,z-score,[2]; [24],1.23
same,"activity, negative = inhibition",[3]; [27],1.59% (inactive)
same,"activity, negative = inhibition",[3]; [28],6.65% (inactive)
same,Potency,[4],inactive
same,Potency,[6],inactive
same,Potency,[18],inactive
same,Potency,[7],inactive
same,Potency,[8],inactive
same,Potency,[9],inactive
same,outcome,[10],inactive
same,outcome,[11],inactive
same,Potency,[19],inactive
same,Potency,[12],inactive
same,Potency,[13],inactive
same,Potency,[14],inactive
same,Potency,[20],inactive
same,Potency,[15],inactive
same,Potency,[16],inactive
same,Potency,[17],inactive
C=C1c2cccc(O)c2C(O)=C2C(=O)[C@@]3(O)C(O)=C(C(N)=O)C(=O)[C@@H](N(C)C)[C@@H]3[C@@H](O)[C@H]12,Z-AUC,[1],-0.114 (inactive)
same,Z-AUC,[1]; [21],-0.453
same,Z-AUC,[1]; measured here: PEO4 Z-AUC,-0.502
same,z-score,[2]; [22],1.5
same,z-score,[2]; [23],0.336
same,z-score,[2]; [24],0.104
same,"activity, negative = inhibition",[3]; [27],-22.9% (inactive)
same,"activity, negative = inhibition",[3]; [28],-19.4% (inactive)
same,Potency,[4],inactive
same,Potency,[6],inactive
same,Potency,[18],inactive
same,Potency,[7],inactive
same,Potency,[8],inactive
same,Potency,[9],inactive
same,outcome,[10],inactive
same,outcome,[11],inactive
same,Potency,[19],inactive
same,Potency,[12],inactive
same,Potency,[13],inactive
same,Potency,[14],inactive
same,Potency,[20],inactive
same,Potency,[15],inactive
same,Potency,[17],inactive
